# Data reported in PubChem BioAssay (NCI).
# About 79,000 compounds went through this panel and 15% of them were active in at least one assay; those are over-represented in the sample as a whole. A number with no mark means an inactive call. Activity calls are given as the source filed them. No stated cut-off is given here; in the data, active means growth inhibition above about 70%; inactive means the rest.
# Columns and labels:
# [1] = NCI Yeast Anticancer Drug Screen. Data for the rad52 strain (AID 147);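 further: 0% = growth of vehicle-treated control cultures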; details: S. cerevisiae rad52 mutant growth inhibition, stronger effect = higher value
# Method in brief: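 Read-out: growth inhibition versus vehicle-treated controls. Cells were a DNA repair-deficient yeast strain treated with compounds.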
# [2] = NCI Yeast Anticancer Drug Screen. Data for the wt1 strain (AID 149);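 further: 0% = growth of vehicle-treated wt1 cultures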; details: S. cerevisiae wt1 strain (SPY 50644) growth inhibition, stronger effect = higher value
# Method in brief: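 Yeast wt1 strain exposed to compounds; growth inhibition measured relative to vehicle-treated controls.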
# [3] = NCI Yeast Anticancer Drug Screen. Data for the rad50EPP+ strain (AID 151);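 further: 0% = growth of vehicle-treated control cultures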; details: S. cerevisiae rad50 mutant strain, stronger effect = higher value
# Method in brief: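 Growth inhibition read against vehicle controls in rad50EPP+ yeast, a strain altered in DNA damage repair, after compound exposure.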
# [4] = NCI Yeast Anticancer Drug Screen. Data for the mgt1 strain (AID 153); details: S. cerevisiae mgt1 mutant growth inhibition, stronger effect = higher value
# Method in brief: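 mgt1 yeast grown with test compound; read-out is growth inhibition versus vehicle-treated cultures.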
# [5] = NCI Yeast Anticancer Drug Screen. Data for the rad50 strain (AID 155);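 further: 0% = growth of vehicle-only cultures of the same strain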; details: S. cerevisiae rad50 strain growth inhibition, stronger effect = higher value
# Method in brief: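 Yeast carrying a defined DNA repair defect were exposed to test compounds, and growth was compared with vehicle-treated controls to give percent inhibition.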
# [6] = NCI Yeast Anticancer Drug Screen. Data for the mec2-1 strain (AID 157); details: S. cerevisiae mec2-1 strain, stronger effect = higher value
# Method in brief: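 Yeast mec2-1 mutant treated with compound. Readout: growth inhibition vs vehicle controls.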
# [7] = NCI Yeast Anticancer Drug Screen. Data for the rad14 strain (AID 159);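 further: 0% = growth of vehicle-treated control cultures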; details: S. cerevisiae rad14 strain growth inhibition, stronger effect = higher value
# Method in brief: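 Yeast cells carrying a defined DNA-repair defect were exposed to compounds, and growth inhibition was calculated relative to vehicle-treated control cultures.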
# [8] = NCI Yeast Anticancer Drug Screen. Data for the sgs1 mgt1 strain (AID 161);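 further: 0% = growth of cultures given vehicle only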; details: S. cerevisiae sgs1 mgt1 strain, stronger effect = higher value
# Method in brief: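 Mutant yeast exposed to compound; growth scored against vehicle-only wells.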
# [9] = NCI Yeast Anticancer Drug Screen. Data for the CLN2oe strain (AID 163);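 further: 0% = growth of vehicle-only control cultures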; details: S. cerevisiae CLN2oe strain, stronger effect = higher value
# Method in brief: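 Read-out: yeast growth inhibition, expressed relative to vehicle-only controls. The strain bears an engineered cell-cycle alteration.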
# [10] = NCI Yeast Anticancer Drug Screen. Data for the cln2 rad14 strain (AID 165);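 further: 0% = growth equal to vehicle treated cultures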; details: S. cerevisiae cln2 rad14 strain, stronger effect = higher value
# Method in brief: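 cln2 rad14 yeast strain; compound exposure; growth inhibition read vs vehicle controls.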
# [11] = NCI Yeast Anticancer Drug Screen. Data for the bub3 strain (AID 167); details: S. cerevisiae bub3 mutant strain, stronger effect = higher value
# Method in brief: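 Compounds were applied to a genetically altered yeast strain carrying a cell-cycle control defect. Growth inhibition was scored against vehicle-treated controls.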
# [12] = NCI Yeast Anticancer Drug Screen. Data for the wt2 strain (AID 169);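 further: 0% = growth of vehicle-treated yeast cultures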; details: S. cerevisiae wt2 strain growth inhibition, stronger effect = higher value
# Method in brief: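 Read-out: growth inhibition versus vehicle-treated control cultures after compound exposure of the yeast strain.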
# [13] = NCI Yeast Anticancer Drug Screen. Data for the mlh1 strain (AID 171);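 further: 0% = growth of vehicle-treated control cultures of the same strain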; details: S. cerevisiae mlh1 strain growth inhibition, stronger effect = higher value
# Method in brief: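 Read-out: growth inhibition versus vehicle controls. Strain: engineered yeast with a defined DNA repair or cell cycle defect, compound-treated.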
# [14] = NCI Yeast Anticancer Drug Screen. Data for the sgs1 strain (AID 173);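 further: 0% = growth of vehicle-only control cultures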; details: S. cerevisiae sgs1 mutant, stronger effect = higher value
# Method in brief: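 Read-out: yeast growth inhibition relative to vehicle controls, following compound exposure of a strain with a defined DNA repair/cell cycle alteration.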
# [15] = NCI Yeast Anticancer Drug Screen. Data for the mlh1 rad18 strain (AID 175); details: S. cerevisiae mlh1 rad18 strain growth inhibition, stronger effect = higher value
# Method in brief: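 Yeast w/ defined DNA-repair lesions; compound exposure; growth vs vehicle controls → % inhibition.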
# [16] = NCI Yeast Anticancer Drug Screen. Data for the rad18 strain (AID 177); details: S. cerevisiae rad18 mutant growth inhibition, stronger effect = higher value
# Method in brief: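 Readout: growth inhibition vs vehicle controls. Cells: genetically altered yeast strain, DNA repair defect.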
# [17] = at 5.0 µM (retest, dose inferred, filed as 0.5)
# [18] = at 50.0 µM (retest, dose inferred, filed as 5.0)
smiles,measurement,setting,value
Oc1cccc2c(Cl)ccnc12,growth inhibition,[1]; at 1.2 µM,42%
same,growth inhibition,[1]; at 3.7 µM,99% (active)
same,growth inhibition,[1]; at 11.0 µM,99% (active)
same,growth inhibition,[1]; at 33.0 µM,95% (active)
same,growth inhibition,[1]; at 100.0 µM,98% (active)
same,growth inhibition,[2]; at 1.2 µM,47%
same,growth inhibition,[2]; at 3.7 µM,98% (active)
same,growth inhibition,[2]; at 11.0 µM,38%
same,growth inhibition,[2]; at 33.0 µM,97% (active)
same,growth inhibition,[2]; at 100.0 µM,99% (active)
same,growth inhibition,[3]; at 1.2 µM,83% (active)
same,growth inhibition,[3]; at 3.7 µM,102% (active)
same,growth inhibition,[3]; at 11.0 µM,81% (active)
same,growth inhibition,[3]; at 33.0 µM,97% (active)
same,growth inhibition,[3]; at 100.0 µM,97% (active)
same,growth inhibition,[4]; at 1.2 µM,41%
same,growth inhibition,[4]; at 3.7 µM,99% (active)
same,growth inhibition,[4]; at 11.0 µM,98% (active)
same,growth inhibition,[4]; at 33.0 µM,95% (active)
same,growth inhibition,[4]; at 100.0 µM,98% (active)
same,growth inhibition,[5]; at 1.2 µM,43%
same,growth inhibition,[5]; at 3.7 µM,100% (active)
same,growth inhibition,[5]; [17],99% (active)
same,growth inhibition,[5]; at 11.0 µM,98% (active)
same,growth inhibition,[5]; at 33.0 µM,97% (active)
same,growth inhibition,[5]; [18],99% (active)
same,growth inhibition,[5]; at 50.0 µM,91.5% (active)
same,growth inhibition,[5]; at 100.0 µM,97% (active)
same,growth inhibition,[6]; at 1.2 µM,39%
same,growth inhibition,[6]; at 3.7 µM,63%
same,growth inhibition,[6]; [17],99% (active)
same,growth inhibition,[6]; at 11.0 µM,99% (active)
same,growth inhibition,[6]; at 33.0 µM,97% (active)
same,growth inhibition,[6]; [18],99% (active)
same,growth inhibition,[6]; at 50.0 µM,93.2% (active)
same,growth inhibition,[6]; at 100.0 µM,99% (active)
same,growth inhibition,[7]; at 1.2 µM,37%
same,growth inhibition,[7]; at 3.7 µM,99% (active)
same,growth inhibition,[7]; at 11.0 µM,99% (active)
same,growth inhibition,[7]; at 33.0 µM,96% (active)
same,growth inhibition,[7]; at 100.0 µM,98% (active)
same,growth inhibition,[8]; [17],-5%
same,growth inhibition,[8]; [18],99% (active)
same,growth inhibition,[8]; at 50.0 µM,93.8% (active)
same,growth inhibition,[9]; at 1.2 µM,52%
same,growth inhibition,[9]; at 3.7 µM,96% (active)
same,growth inhibition,[9]; at 11.0 µM,97% (active)
same,growth inhibition,[9]; at 33.0 µM,93% (active)
same,growth inhibition,[9]; at 100.0 µM,97% (active)
same,growth inhibition,[10]; [17],43%
same,growth inhibition,[10]; [18],99% (active)
same,growth inhibition,[10]; at 50.0 µM,91.8% (active)
same,growth inhibition,[11]; at 1.2 µM,32%
same,growth inhibition,[11]; at 3.7 µM,54%
same,growth inhibition,[11]; [17],93% (active)
same,growth inhibition,[11]; at 11.0 µM,98% (active)
same,growth inhibition,[11]; at 33.0 µM,92% (active)
same,growth inhibition,[11]; [18],100% (active)
same,growth inhibition,[11]; at 50.0 µM,92.8% (active)
same,growth inhibition,[11]; at 100.0 µM,97% (active)
same,growth inhibition,[12]; at 1.2 µM,38%
same,growth inhibition,[12]; at 3.7 µM,97% (active)
same,growth inhibition,[12]; at 11.0 µM,98% (active)
same,growth inhibition,[12]; at 33.0 µM,97% (active)
same,growth inhibition,[12]; at 100.0 µM,98% (active)
same,growth inhibition,[13]; at 1.2 µM,27%
same,growth inhibition,[13]; at 3.7 µM,99% (active)
same,growth inhibition,[13]; at 11.0 µM,98% (active)
same,growth inhibition,[13]; at 33.0 µM,97% (active)
same,growth inhibition,[13]; at 100.0 µM,99% (active)
same,growth inhibition,[14]; at 1.2 µM,36%
same,growth inhibition,[14]; at 3.7 µM,99% (active)
same,growth inhibition,[14]; at 11.0 µM,99% (active)
same,growth inhibition,[14]; at 33.0 µM,96% (active)
same,growth inhibition,[14]; at 100.0 µM,98% (active)
same,growth inhibition,[15]; [17],100% (active)
same,growth inhibition,[15]; [18],99% (active)
same,growth inhibition,[15]; at 50.0 µM,91% (active)
same,growth inhibition,[16]; at 1.2 µM,33%
same,growth inhibition,[16]; at 3.7 µM,98% (active)
same,growth inhibition,[16]; at 11.0 µM,97% (active)
same,growth inhibition,[16]; at 33.0 µM,92% (active)
same,growth inhibition,[16]; at 100.0 µM,97% (active)
CC(C)OC(=O)Oc1ccccc1OC(=O)OC(C)C,growth inhibition,[1]; at 1.2 µM,-3%
same,growth inhibition,[1]; at 3.7 µM,-3%
same,growth inhibition,[1]; at 11.0 µM,1%
same,growth inhibition,[1]; at 33.0 µM,2%
same,growth inhibition,[1]; at 100.0 µM,-3%
same,growth inhibition,[2]; at 1.2 µM,-2%
same,growth inhibition,[2]; at 3.7 µM,-3%
same,growth inhibition,[2]; at 11.0 µM,-1%
same,growth inhibition,[2]; at 33.0 µM,-3%
same,growth inhibition,[2]; at 100.0 µM,-2%
same,growth inhibition,[3]; at 1.2 µM,-1%
same,growth inhibition,[3]; at 3.7 µM,2%
same,growth inhibition,[3]; at 11.0 µM,2%
same,growth inhibition,[3]; at 33.0 µM,-1%
same,growth inhibition,[3]; at 100.0 µM,2%
same,growth inhibition,[4]; at 1.2 µM,2%
same,growth inhibition,[4]; at 3.7 µM,3%
same,growth inhibition,[4]; at 11.0 µM,3%
same,growth inhibition,[4]; at 33.0 µM,2%
same,growth inhibition,[4]; at 100.0 µM,4%
same,growth inhibition,[5]; at 1.2 µM,-5%
same,growth inhibition,[5]; at 3.7 µM,-3%
same,growth inhibition,[5]; [17],1%
same,growth inhibition,[5]; at 11.0 µM,-2%
same,growth inhibition,[5]; at 33.0 µM,-1%
same,growth inhibition,[5]; [18],3%
same,growth inhibition,[5]; at 50.0 µM,39.3%
same,growth inhibition,[5]; at 100.0 µM,-1%
same,growth inhibition,[6]; at 1.2 µM,0%
same,growth inhibition,[6]; at 3.7 µM,-1%
same,growth inhibition,[6]; [17],-15%
same,growth inhibition,[6]; at 11.0 µM,0%
same,growth inhibition,[6]; at 33.0 µM,0%
same,growth inhibition,[6]; [18],-5%
same,growth inhibition,[6]; at 50.0 µM,20.9%
same,growth inhibition,[6]; at 100.0 µM,-1%
same,growth inhibition,[7]; at 1.2 µM,-6%
same,growth inhibition,[7]; at 3.7 µM,-4%
same,growth inhibition,[7]; at 11.0 µM,-3%
same,growth inhibition,[7]; at 33.0 µM,0%
same,growth inhibition,[7]; at 100.0 µM,0%
same,growth inhibition,[8]; [17],-2%
same,growth inhibition,[8]; [18],-6%
same,growth inhibition,[8]; at 50.0 µM,1.8%
same,growth inhibition,[9]; at 1.2 µM,2%
same,growth inhibition,[9]; at 3.7 µM,4%
same,growth inhibition,[9]; at 11.0 µM,3%
same,growth inhibition,[9]; at 33.0 µM,1%
same,growth inhibition,[9]; at 100.0 µM,4%
same,growth inhibition,[10]; [17],26%
same,growth inhibition,[10]; [18],55%
same,growth inhibition,[10]; at 50.0 µM,23.2%
same,growth inhibition,[11]; at 1.2 µM,0%
same,growth inhibition,[11]; at 3.7 µM,0%
same,growth inhibition,[11]; [17],15%
same,growth inhibition,[11]; at 11.0 µM,4%
same,growth inhibition,[11]; at 33.0 µM,7%
same,growth inhibition,[11]; [18],8%
same,growth inhibition,[11]; at 50.0 µM,15.7%
same,growth inhibition,[11]; at 100.0 µM,9%
